Screening results deposited in PubChem BioAssay by several laboratories.
GDH-TPI counter – GDH-TPI coupled enzyme inhibition counter-screen | GDH-TPI coupled enzyme counterscreen, NADH absorbance | inhibition, % at 4.8 µM | actives 1.2% (n = 360,000); in the data active = inhibition above about 30%;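 also: 0% = DMSO wells and 100% = wells lacking the enzyme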
PrP UTR inh – suppresses PrP 5' UTR mRNA reporter expression; cell-based PrP 5' UTR mRNA reporter, plate reader; inhibition, % (concentration not given with the values); actives 0.35% (n = 340,000); in the data active = inhibition above about 52%; also: 0 = median of the neutral control wells
BJeLR lethal – kills HRASV12-expressing BJeLR cells; AID 1554; BJeLR (HRASV12) viability, CellTiter-Glo ATP luminescence, 48 h; actives 0.17% (n = 300,000); inhibition, % (concentration not given with the values); in the data active = inhibition above about 50%
PrPC surface inh – reduces human prion protein on the cell surface; actives 0.43% (n = 370,000); inhibition, % at 13.8 µM; cell surface PrPC, TR-FRET read-out; P04156; in the data active = inhibition above about 24%; also: 0% = median of the test wells and 100% = reference compound wells
PfHsp40 rescue – restores yeast growth despite PfHsp40 toxicity. S. cerevisiae expressing PfHsp40, growth rescue, ATP luminescence. growth rescue, % at 12.5 µM. actives 0.68% (n = 340,000). AID 504582; in the data active = growth rescue above about 28%, passing the limit was not always enough;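 also: yeast W303a lacking pdr1 and pdr3 grown in galactose medium; growth measured after three days at 30 °C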
Mtb FBA inh – inhibitors of M. tuberculosis fructose-bisphosphate aldolase; P9WQA3; purified M. tuberculosis FBA, fluorescence read-out; inhibition, % at 1 µM; actives 2.3% (n = 360,000); in the data active = inhibition above about 27%;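 also: 0% = vehicle and 100% = reference inhibitor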
Target sequence (P9WQA3 whole entry, looked up): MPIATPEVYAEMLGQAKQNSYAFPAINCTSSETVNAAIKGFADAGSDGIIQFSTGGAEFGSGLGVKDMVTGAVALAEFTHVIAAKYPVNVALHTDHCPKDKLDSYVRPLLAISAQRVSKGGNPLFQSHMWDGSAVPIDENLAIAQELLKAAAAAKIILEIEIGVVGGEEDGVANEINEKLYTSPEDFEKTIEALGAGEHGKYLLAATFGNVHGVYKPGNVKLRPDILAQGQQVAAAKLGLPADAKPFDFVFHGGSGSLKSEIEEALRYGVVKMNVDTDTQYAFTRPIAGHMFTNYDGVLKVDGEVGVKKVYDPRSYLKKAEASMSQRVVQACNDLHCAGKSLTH
The depositor's hits bear a star; x = no result shown; + = active, no number. This is a sample that favours compounds with a hit; in the whole collection about 4.5% have one here.

SMILES | GDH-TPI counter | PrP UTR inh | BJeLR lethal | PrPC surface inh | PfHsp40 rescue | Mtb FBA inh
c1ccc(C2Nc3ccccc3-c3nc4ccccc4n32)nc1 (stereo not given) | 5 | -10 | 5 | 6 | -1 | 119*
COc1cc(C=O)ccc1OC(=O)Nc1ccccc1 | 52* | -30 | -4 | 4 | -1 | 1
CC1CN(C(=O)c2cc3c(=O)n4ccccc4nc3n2C)CC(C)O1 (stereo not given) | 26 | -1 | 5 | -8 | 0 | +
COc1ccc(C(=O)/C=C/NCc2ccc(F)cc2)cc1OC | 34* | -14 | 0 | -7 | 1 | -1
FC(F)(F)c1nc(SCc2ccc(Cl)cc2Cl)n[nH]1 | -5 | -12 | -3 | 8 | 299* | 2
COc1ccc(CN2Cc3cnnn3-c3ccccc3C2C#N)cc1 (stereo not given) | 7 | -5 | x | 2 | -2 | -1
COc1ccc(/C=N/Nc2ccccn2)c(OC)c1OC | 20 | -58 | 16 | 0 | 1 | -4
NC1=NC[C@@H](Cc2ccc(O)cc2)N1CCC12CC3CC(CC(C3)C1)C2 | 7 | 5 | 1 | 11 | 48* | 3
COc1cc2c(cc1NCc1ccccn1)oc1ccccc12 | 0 | -59 | -2 | -2 | -1 | 29*
NC1=NS(=O)(=O)Nc2ccccc21 | x | x | x | 6 | x | x
c1ccc(Nc2nc(-c3ccccn3)cs2)cc1 | 4 | -90 | 2 | -13 | 317* | 1
COc1ccc(CC(=O)Nc2ccc3c(c2)OC2(CCCC2)O3)c(OC)c1 | -4 | x | x | 2 | x | 1
COc1ccc(OC)c(C2C(C(C)=O)=C(O)C(=O)N2c2ccc(F)cc2)c1 (stereo not given) | 37* | -10 | -9 | 6 | -1 | -2
O=C(OCC(=O)N1CCCC1)c1cc(Cl)ccc1Cl | 16 | -18 | -9 | -4 | -1 | -5
COc1cc(F)cc(-c2ccc3c(c2)c(C#Cc2ccsc2)c(-c2cc(OC)cc(OC)c2)n3C)c1 | 31* | -12 | x | 3 | 0 | 14
O=C1OCCN1C(=O)[C@H]1[C@H](c2ccc(F)cc2)C(c2cccc(Cl)c2)=NN1c1ccc(Br)cc1 | 1 | -40 | x | -1 | 1 | 97*
O=C(O)COCC(=O)Nc1ccc(OCCc2ccccc2)cc1 | 1 | -24 | -15 | 6 | -1 | 3
CCN(Cc1ccccc1)C(=O)CSc1nc(C)cc(C)c1C#N | -7 | -36 | -6 | -7 | 129* | -2
COc1ccc2ccc3cccc[n+]3c2c1 | -2 | -46 | x | -6 | -1 | 134*
Cc1cc(N/N=C/c2ccc(O)c(C)c2O)nc(-c2ccccc2O)n1 | 32* | -2 | 29 | 16 | 73* | 6
CN(C)c1ccc(C=c2c3ccccc3n3c2c2c([n+]3C)CCCC2)cc1 | 12 | 4 | x | -38 | 300* | -16
Cc1ccc(NC(=O)CN2C(=O)N/C(=C/c3ccc(C)s3)C2=O)cc1 | 32* | -21 | 20 | -3 | 1 | -1
N#Cc1c(NC(=O)c2ccccc2Cl)n(Cc2ccccc2)c2nc3ccccc3nc12 | 7 | -10 | x | 2 | 0 | 35*
N#Cc1c(N)nc2c(c1-c1ccc(F)cc1)CCC2 | 20 | -9 | -13 | -4 | -1 | 64*
COc1ccccc1-n1c(O)c(C=Nc2c(C)n(C)n(-c3ccccc3)c2=O)c(=O)[nH]c1=O | 37* | -21 | 10 | -6 | -1 | -6
SMILES | GDH-TPI counter | PrP UTR inh | BJeLR lethal | PrPC surface inh | PfHsp40 rescue | Mtb FBA inh
C=CCn1c(=NC(=O)c2ccco2)sc2cc(C(=O)OC)ccc21 | 24 | -25 | 3 | -4 | 0 | 8
O=C(CCS(=O)(=O)c1ccccc1)Nc1cccc(-c2nc3ccccc3s2)c1 | -1 | -101 | 5 | -2 | 0 | 0
Cc1cccc(-c2cccc3c4c([nH]c23)[C@@H]2C[C@H](N(C)C(=O)Nc3ccccc3)[C@H]([C@H](C)O)C(=O)N2CC4)c1 | x | x | x | 4 | x | x
CCNc1cc(O)ccc1C | 6 | -14 | x | x | 77* | 2
O=C(c1cc(C2CC2)on1)N(C1CCCCC1)C1CCOCC1 | x | x | x | -5 | x | x
CC(C)=CCc1c(O)cc2c(=O)c3ccc(O)cc3oc2c1O | 6 | -24 | 3 | 0 | 147* | 1
Oc1c(CN2CCN(c3ccccc3)CC2)cc(Br)c2cccnc12 | 5 | 31 | 77* | 0 | 1 | 1
Cc1ccc(-c2nc3c(=O)n(-c4ccccc4)c4c(c(=O)n(C)c(=O)n4C)c3o2)cc1 | 0 | -4 | 7 | 5 | 0 | 2
N#Cc1c(-c2cccnc2)c2c([nH]c1=O)-c1ccccc1OC2 | 14 | -12 | 6 | -13 | 0 | +
COC(=O)C1=CN(Cc2ccc(OC)c(OC)c2)C=C(C(=O)OC)C1c1cccc(F)c1 | 1 | -24 | -4 | 8 | 1 | 123*
C=CCn1c(=O)[nH]c2cc(C(=O)N3CCN(c4cccc(Cl)c4)CC3)ccc2c1=O | 2 | -4 | -1 | 0 | 0 | 0
O=[N+]([O-])c1ccc2nc(COCc3nc4ccccc4[nH]3)[nH]c2c1 | x | x | x | -5 | x | x
CCCCNC(=O)OCCCN1CCC2(CCC(c3ccccc3)CC2)C1 (stereo not given) | x | x | x | -10 | x | x
Nc1ccc(-c2cnc(-c3ccc(N)cc3)nc2)cc1 | 67* | -8 | 4 | 6 | 0 | -6
COc1ccc(C2CC(c3ccccc3)=NN2c2ccc(S(N)(=O)=O)cc2)cc1 (stereo not given) | 11 | -15 | 0 | 1 | 3 | +
Cc1ccc(-c2cc(-c3ccccc3)cc(-c3ccccc3)[n+]2-c2ccccc2)cc1 | 7 | -56 | 75* | 27* | 1 | 10
Cc1c(N=Cc2nc3ccccc3n2C)c(=O)n(-c2ccccc2)n1C | 43* | -31 | 7 | 9 | -1 | 0
CN(C)CCCNC(=O)c1cccc(-c2ccc3nccn3c2)c1 | -8 | x | x | -10 | x | -1
CC(Oc1ccc([N+](=O)[O-])cc1)C(=O)NCCCN1CCOCC1 (stereo not given) | 10 | -19 | -9 | -10 | -1 | 2
COc1ccc(C(=O)/C=C\N2CCOCC2)cc1 | 33* | -19 | -1 | -2 | 0 | -1
O=C(c1ccoc1)N1CCN(c2cc(-c3ccco3)nc3cc(-c4ccco4)nn23)CC1 | x | x | x | -12 | x | x
COc1cc(-n2c(C)nc3cc(C(=O)N4CC(C)CC(C)C4)ccc32)cc(OC)c1OC (stereo not given) | x | x | x | 5 | x | x
CN(C)c1ccc(/C=C/c2nc3ccccc3c(=O)n2-c2ccc(C(=O)O)cc2)cc1 | 20 | -14 | -4 | -1 | 0 | -8
CCn1c(/C=C/c2cc[n+](C)cc2)nc2ccccc21 | 13 | -1 | -5 | -38 | -1 | 6
COc1ccc(N2C(c3ccsc3)=Cc3cc4c(cc3C2c2c[nH]c3ccccc23)OCO4)cc1 (stereo not given) | x | x | x | 12 | x | x
O=C(Oc1cccc(C(=S)N2CCOCC2)c1)c1ccc([N+](=O)[O-])cc1[N+](=O)[O-] | 5 | -12 | -3 | -12 | 44* | 1
CCN(C[C@H]1N[C@@](Cc2ccccc2)(C(=O)OC)[C@H]2C(=O)N(Cc3ccccc3)C(=O)[C@@H]12)S(=O)(=O)c1ccccc1 | 10 | -11 | x | 5 | 1 | -2
